Assay results taken from PubChem BioAssay AID720542 (National Center for Advancing Translational Sciences (NCATS), 2013).
The campaign covered roughly 360,000 compounds. About 740 (0.21%) were called active. Not shown: some 2% with an inconclusive outcome. The sample holds actives, similar compounds and a random draw of the others, so the mix is not that of the screen. Values without a mark were called inactive. Calls follow the shape of the dose curve; as a rule, active = well fitted inhibition curve with a large enough effect; inconclusive = small, poorly fitted or top-dose-only effect; inactive = no such curve, though single readings can be large or run the other way.

System: Plasmodium falciparum AMA1 (3D7) - RON2 peptide interaction
Test: qHTS for Inhibitors of AMA1-RON; Towards Development of Antimalarial Drug Lead: Primary Screen; also: nearly all actives have a fitted effect of over 45% in size;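 as to activity change, negative = inhibition: 0% = vehicle wells and -100% = peptide control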
Settings: AlphaScreen AMA1-biotinylated RON2 peptide binding; series mostly up to 58.2 µM; activity change, negative = inhibition: at the top concentration
Source text: Plasmodium, the causative agent of malaria, is one of the world's deadliest parasitic diseases. Currently there is no vaccine available and there is widespread resistance to common anti-malarial drugs. This warrants novel, alternative approaches for developing improved therapy. During infection, one such essential interaction is between two parasite proteins, the apical membrane antigen1 (AMA1) that is translocated onto the merozoite surface and the rhoptry neck protein 2 (RON2), which is transferred to the red blood cells (RBC) membrane during invasion (Besteiro et.al., 2009). Recently, the Miller lab has shown that the interaction between AMA1 and RON2 is essential for junction formation of the parasite with the host cell (Srinivasan et.al., 2011). The binding of the RON2 peptide to the hydrophobic pocket in AMA triggers the formation of the moving junction which provides a firm anchor for the parasite to pull itself into the RBC using its actin-myosin motor; an irreversible step that commits the parasite for invasion. Only one AMA1 and RON2 genes exists in Plasmodium and there are no alternate pathways. Moreover, the region corresponding to RON2 peptide is conserved in all P. falciparum isolates for which sequences are available. The key residues in the AMA1 hydrophobic pocket that binds RON2 are also conserved and indicate a functional constraint governing this essential step in invasion since a short RON2 peptide (RON2L) corresponding to the binding region on AMA1 is sufficient to compete with the native RON2 protein and inhibits invasion (Tonkin et.al, 2011). Therefore, developing small molecule inhibitors of this interaction offers a promising target opening a new arena for anti-malarial therapeutics drug design.
In collaboration with the Miller lab, a quantitative High Throughput Screen using the AlphScreen technology was developed using a recombinant his-tagged AMA1 and a biotinylated RON2 peptide. This fluorescent screen was assayed against the NIH Molecular Libraries Small Molecule Repository (MLSMR). Inhibition of this protein-protein interaction is the desired outcome of this assay. However, due the limitations of this AlphaScreen assay, a large number of artifacts were observed. An AlphaScreen counterscreen was run to identify the true inhibitors, triage compound activity, and weed out false positives.
NIH Chemical Genomics Center [NCGC]
NIH Molecular Libraries Probe Centers Network [MLPCN]
Assay Submitter (PI): Louis Miller, National Institute of Allergy and Infectious Disease (NIAID)
Two microliters of his-tagged AMA1 3D7 allele protein (final concentration 25 nM) was dispensed into a 1,536-well assay plate. Small molecules and positive control peptides were pin-transferred (23 nL or 46 nL) via Kalypsys pin-tool equipped with a 1,536-pin array, resulting in final compound and peptide concentration ranges of 91.5 nM - 57.2 µM, and 15.6 nM - 2.00 µM, respectively. Unlabeled RON2 peptide or R1 peptide ([…]) that specifically binds the 3D7 AMA1 was used as a positive control that inhibited the binding of RON2L to AMA1. After 15 minutes incubation, 1 uL of biotinylated RON2 peptide (final concentration 25 nM) or buffer were dispensed and the assay plate was incubated for an additional 30 minutes at room temperature and protected from light. This was followed by an addition of 1 uL mixture of donor and acceptor beads (10 ug/mL final concentrations for each). The plates were incubated for 30 min at room temperature and read using the EnVision(R) plate reader (PerkinElmer). Maximum inhibition response was normalized to the positive control signal while no inhibition response was normalized to the DMSO treated wells.
Potency is read from the fitted curve at half-maximal effect.

SMILES	activity change, negative = inhibition [%]	Potency
CCCCN1C(=O)CCC(C(=O)O)C1c1ccc(OC)cc1 (stereo not drawn)	-2.98	–
Cc1ccc(S(=O)(=O)N2CCCCC2)cc1NC(=O)CCNC(=O)c1ccccc1	2.37	–
CC(C)CC(=O)N1CCN(Cc2ccccc2Br)CC1	–	20 µM (active)
CCn1cc(/C=C2/SC(=S)NC2=O)c(C)n1	-5.21	–
CC(C)CCNC(=O)Cn1c(=O)oc2cc(S(=O)(=O)N3CC(C)CC(C)C3)ccc21 (stereo not drawn)	13.5	–
Nc1ccc2nc3c(=O)[nH]c(=S)[nH]c3nc2c1	–	1.41 µM (active)
CC(C)(C)c1nnc(N/N=C/c2ccc(O)cc2)n(N)c1=O	46.9	–
CC(C)NC(=O)NCCCCCCS(C)=O (stereo not drawn)	-0.738	–
COc1ccccc1/C=C/C=N/NC(=O)CN1CCN(Cc2ccccc2)CC1	2.67	–
COCCN(CC(=O)Nc1ccccc1C)S(=O)(=O)c1ccc(S(=O)(=O)N2CCCC2)cc1	2.33	–
Cc1ccc(C(C(=O)NC2CCCCC2)N(C(=O)c2csnn2)C2CC2)o1 (stereo not drawn)	-4.5	–
Cc1nc([N+](=O)[O-])nn1C12CC3CC(CC(Br)(C3)C1)C2	-0.205	–
C#CCOCCOCCOCCNc1nc(N2CCN(C(=O)C([C@@H](C)CC)n3cc(C(N)COC(=O)C(F)(F)F)nn3)CC2)nc(N2CCN(C(=O)[C@H](Cc3ccc(O)cc3)n3cc(C(N)[C@H](C)CC)nn3)CC2)n1 (stereo partly drawn)	13.4	–
CN(Cc1c(F)cccc1Cl)C(=O)COC(=O)Cn1cnc2ccccc2c1=O	10.2	–
CCOc1ccc(NC(=O)CN(C)C(=O)c2cccc(S(=O)(=O)N3CCCC3)c2)cc1OCC	5.03	–
CCCCCOC(=O)C1=C(C)Nc2nnnn2C1c1ccc(OC)c(OC)c1OC (stereo not drawn)	-11.7	–
O=C(CSc1nnc2ccc(-c3ccncc3)nn12)N1CCCCC1	18.5	–
O=S(=O)(Nc1cc(S(=O)(=O)N2CCOCC2)ccc1N1CCCC1)c1cccs1	21.9	–
CC1=C(C(=O)OC(C)(C)C)C(c2ccc(Br)cc2)NC(=O)N1CCCC(=O)O (stereo not drawn)	-7.79	–
CN(/C(=N/S(=O)(=O)c1cccs1)c1ccccc1)c1ccc(O)cc1	1.51	–
CCn1c(SCC(=O)NC2=NCCS2)nnc1C(C)NC(=O)c1ccccc1F (stereo not drawn)	6.74	–
COC(=O)c1c(NC(=O)C(=O)N2CCCCC2)sc2c1CC(C)(C)OC2	50.7	–
CCc1ccc(C2C(C#N)=C(N)N(N3CCOCC3)C3=C2C(=O)CC(C)(C)C3)s1 (stereo not drawn)	-9.12	–
CCN(c1ccc(NC(=O)COC(=O)CCc2nc3ccccc3n2-c2ccccc2)cc1)C(C)C	–	10 µM (active)

SMILES	activity change, negative = inhibition [%]	Potency
CC1(C)Cc2c(sc(NC(=O)C(=O)NCC3CCCO3)c2C(=O)O)CO1 (stereo not drawn)	139	–
CCOC(=O)C1(Cc2ccccc2C)CCCN(S(C)(=O)=O)C1 (stereo not drawn)	8.1	–
Cc1cccc(C)c1NC(=O)CN1C(=O)C(C)Oc2ccccc21 (stereo not drawn)	-12.1	–
CCCCN=C1N/C(=C\c2ccco2)C(=O)N1c1ccccc1	-7.64	–
CC(C)NC(=S)NN=C1CCCCCCCCCCC1	25.2	–
CC(=O)c1ccc(NC(=O)C(C)NCc2ccc(Cl)cc2)cc1 (stereo not drawn)	0.354	–
COc1ccc(NC(=O)NC2CC3CCCC(C2)N3Cc2ccccc2)cc1 (stereo not drawn)	1.56	–
CCc1ccc(S(=O)(=O)Nc2cc3c(cc2N2CCCCC2)n(C)c(=O)c(=O)n3C)cc1	-3.11	–
COC(=O)c1ccc(NC(=O)CSc2nnc(C3CC3)n2C)cc1	-1.1	–
Cc1occc1-c1nnc(SCC(=O)NC2CCCCC2)o1	-2.44	–
O=C(O)CSC(NC(=O)c1cccnc1)(C(F)(F)F)C(F)(F)F	-2.41	–
O=C(CC[C@H]1O[C@@H](n2ccc(=O)[nH]c2=O)[C@H](O)[C@@H]1O)N[C@H](Cc1ccccc1)C(=O)NCCCN1CCCC1=O	0	–
CN(C)c1ccc(C(CC(=O)O)C(=O)O)cc1 (stereo not drawn)	-25.3	–
COc1cccc(-c2ccc3c(c2)N(Cc2ccccc2OC)C(=O)C(C)S3)c1 (stereo not drawn)	-17.7	–
O=C(Nc1cccc(S(=O)(=O)NC2=NCCC2)c1)C1CCCCC1	16.3	–
Cc1ccc(C2CC(c3cccc(Br)c3)n3nc(N)nc3N2)cc1 (stereo not drawn)	-13	–
Cc1ccc(-c2nn(C(C)(C)C)c3ncnc(N)c23)cc1	1.93	–
Cc1ccc(C2=C/C(=C\c3cccnc3)C(=O)O2)cc1	0.0252	–
CCC(C)C(=O)Nc1ccccc1N1CCN(c2ccc(F)cc2)CC1 (stereo not drawn)	-27.4	–
COc1ccc(-c2nc3c(s2)CCc2onc(-c4ccc(Br)cc4)c2-3)cc1	7.5	–
CC1=C(C(=O)Nc2ccc(Cl)cc2)C(c2ccco2)NC(=O)N1 (stereo not drawn)	5.1	–
CCOC(=O)c1ccccc1NC(=O)COC(=O)C(Cc1c[nH]c2ccccc12)NC(C)=O (stereo not drawn)	-8.99	–
CCOC(=O)CC(SP1(=S)OCC2(CCCCO2)C(C2CCCCO2)O1)C(=O)OCC (stereo not drawn)	11.3	–
Cc1noc(C)c1S(=O)(=O)N(C)Cc1ccccc1	3.84	–
